Hit rate of the full screen: of about 69,000 compounds, about 420 (0.61%) showed an effect of 50% or more. The full list was thinned out, with strong results kept by preference.
Biological target: T1, Histidine--tRNA ligase (Leishmania infantum) (UniProt A4I591)
T1 sequence (whole entry): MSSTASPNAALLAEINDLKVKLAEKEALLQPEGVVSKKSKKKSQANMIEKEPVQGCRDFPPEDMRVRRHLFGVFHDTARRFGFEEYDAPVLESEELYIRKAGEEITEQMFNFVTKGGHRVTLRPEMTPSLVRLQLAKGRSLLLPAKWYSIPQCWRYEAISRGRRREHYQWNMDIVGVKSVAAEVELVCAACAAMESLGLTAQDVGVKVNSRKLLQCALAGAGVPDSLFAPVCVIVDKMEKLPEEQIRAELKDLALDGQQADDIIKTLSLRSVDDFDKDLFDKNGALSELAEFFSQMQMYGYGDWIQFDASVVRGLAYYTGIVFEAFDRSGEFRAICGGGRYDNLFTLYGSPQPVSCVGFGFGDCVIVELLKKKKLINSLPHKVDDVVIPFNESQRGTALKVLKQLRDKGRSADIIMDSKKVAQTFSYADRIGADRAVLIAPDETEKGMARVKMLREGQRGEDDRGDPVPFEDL
Assay: Leishmania infantum Histidine tRNA synthetase (LdHisRS)
Assay type: functional
Parameters: scale not given: in the data most compounds retested in dose-response had high values
Settings: 30 µM

SMILES | Percent Effect
CCn1nc2c(cc1=O)CN(Cc1coc(-c3ccccc3)n1)CC2 | 14.9%
COc1ccccc1N1CCC(CNCc2cccc(O)c2)C1 (stereo not drawn) | 21.4%
Cc1cc(O)ncc1NS(=O)(=O)c1cccc(F)c1F | 95.2%
COCC(=O)N1C[C@@H](OCc2cccnc2)[C@H]2OCCC[C@@H]21 | 14.6%
COc1ccccc1CN1C(=O)O[C@@H]2CN(Cc3cccc(C)n3)C[C@@H]21 | -1.67%
O=C1CC[C@@H]2[C@@H](CCN2C(=O)c2ccsc2)N1Cc1ccncc1 | 14.7%
Cc1csc(CN2CC[C@H]3C(=O)N(c4cccnc4)CCO[C@H]3C2)n1 | 23.1%
O=C(c1cscn1)N1CC[C@@H]2[C@@H]1CCN2CC1CCOC1 (stereo partly drawn) | 13.2%
O=C1O[C@@H]2CN(Cc3cc4ccccc4o3)C[C@@H]2N1Cc1ccccn1 | 0%
Cc1cccc(C(=O)N2CCn3cnc(COCC4CC4)c3C2)c1 | 34.5%
Cc1nc([C@@H]2C[C@@H]3CCN(C(=O)c4ccsc4)C[C@H]3O2)no1 | 0%
CC(Nc1nc(-c2ccccc2)nc2c1CCNCC2)c1nccs1 (stereo not drawn) | 19.7%
COC[C@@]12CCO[C@@H]1CCN(C(=O)Cc1cccc(F)c1)C2 | 19.4%
CCO[C@H]1CC[C@H]2[C@@H]1OCCN2C(=O)COc1ccccc1 | 19.1%
O=S1(=O)C[C@@H]2[C@H](C1)N(S(=O)(=O)N1CCCC1)CCN2Cc1ccccc1 | 19.2%
CCn1nnc2c1C(COC)CN(Cc1ccco1)C2 (stereo not drawn) | 52.8%
CCS(=O)(=O)Nc1ccc2c(c1)C1(CCOCC1)CN2C | 51.5%
CN1C[C@H](c2ccccc2)[C@H]2CN(C(=O)Cc3ccc(O)cc3)CC[C@H]21 | 5.59%
COCCN1CCN(C(=O)c2ccc(COC)o2)[C@H]2CS(=O)(=O)C[C@H]21 | 21.3%
CNc1nc2c(s1)C(c1cccc(F)c1F)CC(=O)N2 (stereo not drawn) | 45.7%
Clc1ccc(C2(CNC3=NCCN3)CC2)cc1 | 18.6%
CN(Cc1ccsc1)C(=O)Nc1ccc(S(=O)(=O)N(C)C)cc1 | -30.3%
Cn1nc2c(cc1=O)CN(CCc1nc3ccccc3c(=O)[nH]1)CC2 | 53.9%
Cc1n[nH]c(C)c1-c1cc(-c2cc[nH]c2)nc(N)c1C#N | 31.9%
Cc1cc(C(=O)NCC(F)(F)F)c2c(C3CCCN3)noc2n1 (stereo not drawn) | 71.7%
Cc1ccc(-c2nnc(CN3CCOC(Cn4cncn4)C3)o2)cc1 (stereo not drawn) | 3.39%
Cn1cccc1C(=O)N[C@@H]1CN(Cc2ccsc2)[C@@H]2COC[C@@H]21 | 20%

SMILES | Percent Effect
COCC(C)NC(=O)c1cncc(Br)c1 (stereo not drawn) | 19.2%
COc1cccc(C(=O)NC(c2ccccn2)[C@H]2CC[C@H](CN)CC2)c1 (stereo partly drawn) | 39.1%
O=C(c1ccco1)N1C[C@@H]2OCCN(CCN3CCCC3)[C@@H]2C1 | 6.01%
CCC1CN(CCNC(C)=O)CCN1CCOC (stereo not drawn) | 4.76%
CNC(=O)N1C[C@H]2C[C@H](C(=O)Nc3ccccc3)[C@@H](C1)O2 | 19.6%
COc1ccc(F)c(F)c1CN1CC(=O)N(c2ccccc2C)CC1C (stereo not drawn) | 53%
CCC(C)NS(=O)(=O)c1ccc(/C=C\c2onc(C)c2NC(C)=O)cc1 (stereo not drawn) | 5.48%
Cn1nc2c(cc1=O)CN(Cc1ccc(-n3cccn3)cc1)CC2 | 33.3%
c1cnnc(N2CCCC(NCc3nc(-c4ccco4)no3)C2)c1 (stereo not drawn) | 0.926%
CCCn1nc2c(cc1=O)CN(Cc1ncc(C(C)(C)C)o1)CC2 | 45.5%
Cc1nnc([C@@]23CCO[C@@H]2CCN(Cc2cccc4ccccc24)C3)o1 | 5.94%
CO[C@@H]1CC[C@H]2[C@H]1OCCN2C(=O)C1CCOCC1 | 23.1%
Cc1ccc(C(=O)N2CC[C@@]3(O)CCN(C(=O)N(C)C)C[C@H]3C2)cc1Cl | -2.13%
O=C(c1cncc(N2CCC3(CCNCC3)CC2)n1)N1CCCC1 | 18.4%
O=C(c1ccoc1)N1CC[C@@H]2O[C@H](COCc3ccccn3)CC[C@@H]21 | 7.52%
Cn1nc2c(cc1=O)CN(Cc1nc(C(C)(C)C)no1)CC2 | 82.4%
CC(C)(C)c1cc(NC(=O)CN2CCn3c(nnc3C3CC3)C2)on1 | 1.79%
COCc1nc2cc(NCc3nc(C)cs3)ccc2o1 | 106%
Cc1ccc(C(F)(F)F)cc1NCC(=O)Nc1c(C)nn(C)c1C | 17.8%
COCC(=O)N1CCC2(CC1)NC(=O)[C@H]1CN(C(=O)N(C)C)C[C@H]12 | 25.2%
Cc1ccoc1C(=O)N1CCO[C@H]2[C@H](OCC3CCOCC3)CC[C@@H]21 | 7.55%
O=C1CC(c2ccc(C(=O)O)cc2)c2ncn(-c3ccccc3)c2N1 (stereo not drawn) | 52.4%
Cc1cnc(N2CC[C@@H]3O[C@@H](COCc4ccccn4)CC[C@@H]32)nc1 | 13%
Cc1c(CN2CCOCC2)c(O)n(CCO)c(=O)c1C#N | 47.4%
O=C([C@@H]1C[C@@H]2CCN(Cc3ccco3)C[C@H]2O1)N1CCCO1 | 15%
O=C(O)CNc1cc(-c2nccnc2N2CCCC2)c2cc[nH]c2n1 | 20.2%

From ChEMBL document CHEMBL3988442, “University of Dundee, Small-Polar-MMV Screening Library” (2021)
